Data as given in PubChem BioAssay (NCI).
About 83,000 compounds went through this panel and 20% of them were active in at least one assay; those are over-represented in the sample as a whole.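 Single-dose data. Exposure time 48 hours. Values below 10 considered active.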 Active and inactive are the calls of the source.

Experiments:
Test in all cases: NCI-60 one-dose screen, 48 h (100 = growth as untreated, 0 = no growth, -100 = all killed)
[1] = system: K-562 leukemia; details: 10 µM unless noted
[2] = system: RXF 393 renal; details: 10 µM unless noted
[3] = system: SF-295 CNS; details: 10 µM unless noted
[4] = system: M14 melanoma; details: 10 µM unless noted
[5] = system: SNB-19 CNS; details: 10 µM unless noted
[6] = system: U251 CNS; details: 10 µM unless noted
[7] = system: SK-MEL-2 melanoma; details: 10 µM unless noted
[8] = system: A498 renal; details: 10 µM unless noted
[9] = system: HL-60(TB) leukemia; details: 10 µM unless noted
[10] = system: CCRF-CEM leukemia; details: 10 µM unless noted
[11] = system: SR leukemia; details: 10 µM
[12] = system: OVCAR-4 ovarian; details: 10 µM unless noted
[13] = system: SK-OV-3 ovarian; details: 10 µM unless noted
[14] = system: BT-549 breast; details: 10 µM
[15] = system: MDA-MB-435 melanoma; details: 10 µM unless noted
[16] = system: MALME-3M melanoma; details: 10 µM unless noted
[17] = system: OVCAR-8 ovarian; details: 10 µM unless noted
[18] = system: OVCAR-5 ovarian; details: 10 µM unless noted
[19] = system: IGROV1 ovarian; details: 10 µM
[20] = system: SNB-75 CNS; details: 10 µM unless noted

Measured: growth

NCCc1cc(O)c(O)cc1O
inactive: [1] 102% | [2] 113% | [3] 106% | [4] 99.6% | [5] 100% | [6] 95.4% | [7] 101% | [8] 122% | [9] 103% | [10] 65.7% | [11] 98% | [12] 99.5% | [13] 99% | [14] 90.9% | [15] 108%

CCCCCCCC(=O)OCC/C=C/C1OC1C1OC(=O)/C=C\C=C\c2nc(oc2C)/C=C(/C)CCC2OC2C1OC(=O)NC(C)=O (stereo unspecified)
active: [16] -12.4% | [2] -58.3% | [3] -37.6% | [4] -20.4% | [5] -56.8% | [6] -34.3% | [7] -44.5% | [8] -82.5% | [17] -79.1% | [18] -22% | [12] 8.12% | [13] -38.5% | [19] -10.2% | [14] -2.38% | [15] 3.24%

CCC(CC)(c1ccccc1)C(OC(N)=O)c1ccccc1 (stereo unspecified)
inactive: [1] 66% | [3] 71.9% | [4] 83.6% | [20] 74.8% | [5] 88.1% | [6] 82.1% | [7] 79.2% | [8] 79.2% | [9] 96.1% | [10] 88.9% | [11] 72.8% | [17] 92.5% | [18] 111% | [12] 83.7% | [13] 66.5% | [19] 73.4% | [14] 110% | [15] 50.6%

Nc1cccc(CC(=O)Nc2ccc(S(=O)(=O)F)cc2)c1
active: [10] 2.63%
inactive: [1] 144% | [16] 90% | [2] 87.3% | [3] 101% | [4] 90.7% | [20] 71.8% | [5] 105% | [6] 102% | [7] 125% | [11] 96.7% | [17] 91.2% | [18] 98.5% | [13] 92.4% | [14] 97%

N#Cc1ncc(/N=C/c2ccc(N(CCCl)CCCl)cc2)s1
inactive: [1] 37.6% | [2] 84.7% | [3] 58.4% | [4] 86.8% | [5] 89% | [6] 80.5% | [7] 57% | [8] 88.2% | [9] 39.3% | [10] 56.2% | [11] 12.7% | [17] 78.3% | [12] 81.9% | [13] 78.5% | [19] 90% | [14] 66% | [15] 87.8%

CC1(C)N=C(N)N=C(N)N1c1ccc(CCCCc2ccc(Cl)cc2S(=O)(=O)F)c(Cl)c1
inactive: [1] 14.5% | [16] 39.3% | [2] 29.6% | [3] 22.9% | [4] 18% | [20] 51.9% | [5] 36.6% | [6] 15.3% | [7] 38.3% | [8] 54.7% | [9] 15.5% | [10] 13.1% | [17] 15.2% | [18] 31.4% | [12] 50.3% | [13] 44.2% | [19] 30.7% | [14] 37% | [15] 19.6%

c1cnc2c(c1)ccc1ncccc12
inactive: [1] 99.8% | [16] 118% | [3] 115% | [20] 97.8% | [5] 95.7% | [6] 105% | [8] 207% | [9] 93.6% | [10] 95.6% | [11] 110% | [17] 94.4% | [18] 148% | [12] 109% | [14] 106% | [15] 113%

Nc1ccc(N)c2c1Oc1ccccc1O2
inactive: [1] 92.1% | [16] 111% | [3] 101% | [4] 101% | [20] 108% | [5] 104% | [6] 94.3% | [7] 95.9% | [8] 92.9% | [9] 69.4% | [10] 30.3% | [17] 97.5% | [18] 89% | [12] 110% | [13] 94.6% | [14] 97.9% | [15] 109%
active: [19] 6.91%

COc1ccc2c(c1)NC1=C(C(=O)OC1)C2c1cc(OC)c(OC)c(OC)c1 (stereo unspecified)
active: [1] 7.31% | [3] 1.12% | [6] 5.77% | [8] -13.7% | [9] -31.3% | [10] 6.76% | [11] 5.65% | [14] 7.12% | [15] -35.5%
inactive: [16] 21.7% | [2] 36.7% | [20] 45.7% | [5] 47.3% | [7] 15.7% | [17] 15.2% | [18] 36.1% | [12] 37% | [13] 36.9% | [19] 12%
